HCMV inh = qHTS Assay for inhibitors of the human cytomegalovirus (HCMV); HFF cells, HCMV-luciferase reporter, 72 h; stronger effect = lower value; AID 1259415, 2018; 4.5% of 410,000 active; activity change, negative = inhibition, % at 57.5 µM; in the data active = activity change below about -60%; inconclusive = no clear call, values can overlap the other calls; inactive = above about -39%
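Screen run at 2 compound doses on HFFs infected with reporter HCMV, MOI 1 PFU/cell. Luciferase activity from cell lysates at 72 h post infection gave inhibition relative to buffer-only and Salinomycin wells.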
TbPYK inhibitor = qHTS of Trypanosoma Brucei Inhibitors; pyruvate kinase (Trypanosoma brucei), Q57TT1; TbPYK enzyme, Kinase-Glo Plus ATP luminescence, 45 min; Potency, µM (doses to about 76.8 µM), most hits filed as inhibitors; 0.12% of 410,000 active; also: nearly all actives have a fitted effect of over 50% in size
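Screened from lowest to highest concentration, compounds were pinned into TbPYK/substrate mixtures, and ADP (130 uM final) was added. Plates sat at room temperature for 45 min prior to Kinase-Glo Plus detection by luminescence.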
FMDV antiviral = High Throughput Screening for Foot and Mouth Disease Virus Antivirals; Potency, µM (titrated, usually from 57.9 µM), actives largely listed as inhibitors; FMDV antiviral cell-based qHTS; 1.2% of 410,000 active; calls by dose curve; tested in HEK293T cells; also: read-out not given here; nearly all actives have a fitted effect of over 45% in size
FBPA Giardia inh = qHTS Assay for Inhibitors of Fructose-1,6-bisphosphate Aldolase from Giardia Lamblia. purified Giardia FBPA. 0.71% of 290,000 active. A8B2U2. Potency, µM (series often up to 59.6 µM), usual class: inhibitors. AID 2451, 2010; also: nearly all actives have a fitted effect of over 55% in size
Target sequence (A8B2U2 whole entry, looked up): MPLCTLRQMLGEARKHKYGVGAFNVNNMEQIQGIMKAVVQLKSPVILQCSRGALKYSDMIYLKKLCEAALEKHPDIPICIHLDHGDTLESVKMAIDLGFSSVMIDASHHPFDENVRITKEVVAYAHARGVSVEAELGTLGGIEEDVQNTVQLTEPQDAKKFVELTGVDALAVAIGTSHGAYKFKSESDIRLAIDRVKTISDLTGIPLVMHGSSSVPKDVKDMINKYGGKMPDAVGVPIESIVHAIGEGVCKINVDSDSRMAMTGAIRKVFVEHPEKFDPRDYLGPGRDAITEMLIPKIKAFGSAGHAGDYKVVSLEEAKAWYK
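40 nM FBPA preincubated 10 min at RT with compound (up to 57.5 uM final), then substrate plus GAPDH/TPI/NAD/arsenate coupling and diaphorase/resazurin added. Fluorescence read after 20 min at RT, 525/598 nm.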
RE007 growth inh = qHTS Assay for Inhibitors of the HIV-1 protein Vpr | S. pombe RE007 Vpr strain, BacTiter-Glo ATP luminescence, 24 h | Potency, µM (highest dose often 92.2 µM), most hits filed as inhibitors | 0.21% of 360,000 active; active = well fitted falling curve with a large enough effect; inconclusive = small, poorly fitted or top-dose-only effect; inactive = no such curve, though single readings can be large or run the other way; also: nearly all actives have a fitted effect of over 50% in size
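Fission yeast RE007 carrying one integrated HIV-1 vpr copy, seeded at OD 0.01 in PMG+AL medium with 23 nL pinned compound. Grown 24 h at 30 degrees; viability read by BacTiter-Glo luminescence after 5 min.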
Sm TGR inh = qHTS Assay for the Inhibitors of Schistosoma Mansoni Peroxiredoxins; Schistosoma mansoni thioredoxin glutathione reductase (TGR), Q962Y6; purified TGR, DTNB reduction, TNB absorbance 405 nm; Potency, µM (doses to about 114 µM), actives largely listed as inhibitors; 3% of 360,000 active; AID 485364, 2010; also: nearly all actives have a fitted effect of over 60% in size
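Kinetic colorimetric format: TGR-catalysed, NADPH-driven DTNB reduction monitored via TNB absorbance. Enzyme dispensed at 20 nM; compound exposure 15 min at room temperature before reaction start.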
Each line names hits and unclear results; the compound was inactive in the other large screens; ! = not active in a repeat. In the library only some 7.7% were active in any assay of this set; here they are far more common. Unless noted, calls follow the shape of the dose curve; as a rule, active = well fitted curve in the direction sought with a large enough effect; inconclusive = small, poorly fitted or top-dose-only effect, or another doubt; inactive = no such curve, though single readings can be large; an effect the other way counts as inactive or inconclusive.

CCOC(=O)N1C(=O)[C@@](c2ccc(Cl)cc2)(C(C)C)N1C(=O)OCC	FMDV antiviral inconclusive, Sm TGR inh 11µM
CCCn1c(N)c(N(CCOC)C(=O)c2cc(Cl)nc3ccccc23)c(=O)[nH]c1=O	none (no result: FBPA Giardia inh)
Cc1ccc(-c2nnc(N3CCCCC3)c3ccccc23)cc1	HCMV inh -61
O=C1c2ccccc2NC(c2cccc(O)c2)N1Cc1ccco1 (stereo unspecified)	Sm TGR inh 32µM
CC(=O)c1cccc(S(=O)(=O)NCC(C)(C)N2CCOCC2)c1	Sm TGR inh 40µM
Cc1ccccc1C(=O)Nc1ccccc1N1CCN(C(=O)c2ccccc2)CC1	HCMV inh -73
COc1ccc(/C=C/c2onc(C)c2S(=O)(=O)N2CCC(C(=O)N3CCCCCC3)CC2)cc1	HCMV inh -69
CCOC(=O)[C@]12Cc3c(cc(OC)c(OC)c3OC)[C@H]1N(C1CCCCC1)C(=O)c1ccccc12	HCMV inh -102, FMDV antiviral 8.9µM, RE007 growth inh inconclusive (no result: FBPA Giardia inh, Sm TGR inh)
Cc1cccc(S(=O)(=O)N2CCn3cccc3C2C)c1 (stereo unspecified)	Sm TGR inh 45µM (no result: FBPA Giardia inh)
O=C(CN1CC(=O)Oc2ccccc21)NCc1ccco1	FBPA Giardia inh inconclusive, Sm TGR inh inconclusive
CN(C)c1cc[n+](CC(=O)Nc2ccc(Cl)cc2)cc1	HCMV inh -89.5
Cc1cc(=O)oc(C)c1C(=O)NCc1ccco1	Sm TGR inh 44.7µM
Cc1c(C(=O)NCc2ccc(C(C)C)cc2)sc(=O)n1Cc1ccc(S(=O)(=O)N(C)C)cc1	HCMV inh -68.1, FMDV antiviral 11.2µM (no result: FBPA Giardia inh, Sm TGR inh)
CCc1nc(CN2CCOc3ccc(C(O)C4CCCCC4)cc3C2)c(C)[nH]1 (stereo unspecified)	none (no result: HCMV inh, TbPYK inhibitor, FBPA Giardia inh, RE007 growth inh, Sm TGR inh)
CCC(C)(C)n1nnnc1C(c1cccs1)N1CC=C(c2ccc(F)cc2)CC1 (stereo unspecified)	HCMV inh -63, Sm TGR inh inconclusive (no result: FMDV antiviral)
Cc1csc2ncnc(N3CCN(C(=S)Nc4ccc(F)cc4F)CC3)c12	HCMV inh -77, FMDV antiviral inconclusive
O=c1c2sc3ccccc3c2n(Cc2cccc(Cl)c2)c(=O)n1Cc1ccc(F)cc1	none (no result: FBPA Giardia inh, RE007 growth inh)
O=C(NCCCCC(NC(=O)c1ccccc1)C(=O)O)OCc1ccccc1 (stereo unspecified)	none (no result: TbPYK inhibitor, FMDV antiviral, FBPA Giardia inh, RE007 growth inh, Sm TGR inh)
O=C(/C=C/c1ccccc1)c1ccc(O)cc1	none (no result: HCMV inh, TbPYK inhibitor, RE007 growth inh, Sm TGR inh)
CCCOc1ccc(CSc2nc3ccccc3[nH]2)cc1	HCMV inh -92, RE007 growth inh inconclusive
CCCCCCOc1ccc(NC(=O)CC2C(=O)N(CC)C(=S)N2Cc2ccco2)cc1 (stereo unspecified)	HCMV inh -90
Cc1ccc(-n2nc3c(=O)n(C(C)C(=O)NCc4ccc(Cl)cc4)nc(C)c3c2C)cc1 (stereo unspecified)	HCMV inh -68, FMDV antiviral inconclusive
CCOC(=O)[C@]12Cc3cc(C)ccc3[C@H]1N(CCC(=O)OC)C(=O)c1ccccc12	HCMV inh -110, FMDV antiviral 14µM (no result: FBPA Giardia inh, Sm TGR inh)
Oc1ccc(Cl)cc1CN1CCOc2c(O)cc(-c3nc4ccccc4s3)cc2C1	none (no result: HCMV inh, TbPYK inhibitor, FBPA Giardia inh, RE007 growth inh, Sm TGR inh)
Cc1ccc(C)c(NC(=O)CCN2C(=O)c3ccccc3Sc3ncccc32)c1	none (no result: FBPA Giardia inh, RE007 growth inh)
COc1ccc(N2CCN(C(=O)CSc3n[nH]c(-c4ccccc4Cl)n3)CC2)cc1	none (no result: FBPA Giardia inh, RE007 growth inh)
Cc1ccc(/C=C/C(=O)N2CCN(S(=O)(=O)c3ccc(C)c(C)c3)CC2)o1	TbPYK inhibitor 14µM, Sm TGR inh 13µM
CC(C)Oc1cccc(C(=O)C2CCCN(Cc3cnc(N4CCOCC4)s3)C2)c1 (stereo unspecified)	HCMV inh -71.7, FMDV antiviral inconclusive
CCn1c(CC2C(=O)N(C)c3ccc(Br)cc32)nc2ccccc2c1=O (stereo unspecified)	none (no result: FBPA Giardia inh, RE007 growth inh)
COc1ccc(NC(=O)C2CCN(S(=O)(=O)c3ccc4c(c3)CCCC(=O)N4)CC2)c(OC)c1	none (no result: FBPA Giardia inh, RE007 growth inh)
COc1ccc(CCNC(=O)C2CC(c3cccc([N+](=O)[O-])c3)=NO2)cc1 (stereo unspecified)	none
COc1ccc(S(=O)(=O)N2CCN(C(=O)C3COc4ccccc4O3)CC2)cc1 (stereo unspecified)	Sm TGR inh 17.8µM (no result: FBPA Giardia inh)
Cc1ccc2[nH]c3c(N4CCCCCC4)ncnc3c2c1	none (no result: HCMV inh, TbPYK inhibitor, FMDV antiviral, RE007 growth inh)
O=C(C1=C[C@@H]2[C@H]3C(=O)N(c4ccc(Cl)cc4)C(=O)[C@H]3[C@@H](C(=O)c3ccc(Cl)cc3)N2C=C1)c1ccccc1	Sm TGR inh 14.1µM
Cc1sc(NC(=O)c2ccco2)c(C(c2cccnc2)N2CCN(C)CC2)c1C (stereo unspecified)	Sm TGR inh 35µM
O=C(Cn1ncc2c([nH]c3ccccc32)c1=O)N1CCCCC1	none
O=C(/C=C/c1cccnc1)c1ccccc1O	Sm TGR inh 20µM (no result: RE007 growth inh)
Cc1[nH]c2ccccc2c1Cc1nnc(SCC(=O)NCc2ccco2)o1	Sm TGR inh 15.8µM
CCc1cc(C(=O)c2ccc(C)cc2)c(NC(=O)CCl)s1	Sm TGR inh inconclusive
CC(=O)Nc1ccc(-c2nccc3[nH]nc(-c4cccc(C(F)(F)F)c4)c23)cc1	HCMV inh -102 (no result: TbPYK inhibitor, FMDV antiviral, FBPA Giardia inh, RE007 growth inh, Sm TGR inh)
COc1cc(/C=N/NC(=O)c2cccnc2)cc(Br)c1O	none
FC(F)(F)c1ccccc1Cc1c(-c2ccco2)nc2c3ccccc3ccn12	none (no result: TbPYK inhibitor, FMDV antiviral, FBPA Giardia inh, RE007 growth inh, Sm TGR inh)
CN(C)C(=O)c1ccc(-c2cc3cnc(Nc4ccccc4Cl)cc3[nH]2)cc1	none (no result: TbPYK inhibitor, FMDV antiviral, FBPA Giardia inh, RE007 growth inh, Sm TGR inh)
Cc1ccc(C(C#N)c2ccc(Cl)nn2)cc1 (stereo unspecified)	none
CCOc1cc(/C=N/n2nnnc2N)ccc1OCc1c(C)no[n+]1[O-]	FMDV antiviral inconclusive
Cc1ccc(S(=O)(=O)c2nnn(-c3ccc(F)c(Cl)c3)c2N)cc1	none (no result: FBPA Giardia inh, RE007 growth inh)
COc1cc(NC(=O)c2cccs2)c(C(=O)OCC(=O)c2cc(C)n(-c3ccc(F)cc3)c2C)cc1OC	FMDV antiviral inconclusive
COc1ccc2[nH]c3c(N4CC(C)OC(C)C4)ncnc3c2c1 (stereo unspecified)	HCMV inh inconclusive
CC(C)c1ccccc1NC(=O)COC(=O)CCN1C(=O)/C(=C\C=C\c2ccccc2)SC1=S	HCMV inh -86, FMDV antiviral inconclusive
O=C(NCCN1CCCCC1)c1cccc2c1C(=O)c1ccc(N3CCCC3)cc1S2(=O)=O	HCMV inh -65 (no result: FBPA Giardia inh, Sm TGR inh)
O=C1C2CCCN2C(c2ccccc2F)N1c1ccc(Cl)cc1 (stereo unspecified)	HCMV inh -64
CCCCOc1ccc(N2C(=O)C(C)CNC2=S)cc1 (stereo unspecified)	HCMV inh -99 (no result: FBPA Giardia inh, Sm TGR inh)

Compound activity as filed in PubChem.
